Assay outcomes: PubChem BioAssay, National Center for Advancing Translational Sciences (NCATS)
TDP1 cell noCPT – qHTS for Inhibitors of human tyrosyl-DNA phosphodiesterase 1 (TDP1): qHTS in cells in absence of CPT. DT40 Tdp1-/- hTDP1 cells, no CPT, ATP luminescence, 48 h. Potency, µM (highest dose often 46.2 µM), without a hit: at the highest dose activity change, negative = growth inhibition, most hits filed as inhibitors. actives 15% (n = 420,000); further: potency means the concentration at half of the fitted maximal effect; nearly all actives have a fitted effect of over 55% in size
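Growth kinetics read by CellTiter-Glo luminescence after ≥48 hr at 37 °C. Cells: DT40 Tdp1-/- stably carrying human TDP1, 400 per well, compound exposure in the absence of CPT (DMSO vehicle).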
RORg inh – blocks mouse ROR gamma transcriptional activity; P51450; Drosophila S2 Gal4-RORgamma UAS-luciferase reporter, 20 h; Potency, µM (highest dose often 53.6 µM), for inactives: at the highest dose activity change, negative = inhibition, most hits filed as inhibitors; actives 5.4% (n = 310,000); AID 2551; further: potency means the concentration at half of the fitted maximal effect; nearly all actives have a fitted effect of over 60% in size
Target sequence (P51450 whole entry, looked up, the tested form may be a part): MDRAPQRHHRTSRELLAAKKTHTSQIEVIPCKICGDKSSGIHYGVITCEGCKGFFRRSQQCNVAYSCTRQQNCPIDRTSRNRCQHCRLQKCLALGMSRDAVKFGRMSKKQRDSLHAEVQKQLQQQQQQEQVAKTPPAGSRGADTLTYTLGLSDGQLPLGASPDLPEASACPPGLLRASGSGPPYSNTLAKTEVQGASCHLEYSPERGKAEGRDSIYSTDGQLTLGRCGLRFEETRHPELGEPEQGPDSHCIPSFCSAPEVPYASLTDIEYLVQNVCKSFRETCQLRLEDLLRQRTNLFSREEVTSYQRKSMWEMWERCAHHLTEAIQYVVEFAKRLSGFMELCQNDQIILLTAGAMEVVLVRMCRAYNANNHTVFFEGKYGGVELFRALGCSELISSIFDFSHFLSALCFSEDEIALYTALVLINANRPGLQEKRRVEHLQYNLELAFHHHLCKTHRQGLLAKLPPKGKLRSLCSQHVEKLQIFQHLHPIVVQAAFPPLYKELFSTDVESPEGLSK
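Compounds are pin-transferred onto Drosophila Schneider cells expressing a copper-inducible Gal4–ROR gamma transactivation domain fusion. After 1 hr, copper sulfate is added to 700 uM final; luciferase is read 20 hr later.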
IL-1B inflam inh – blocks inflammasome-driven IL-1 beta release | THP-1 LPS/ATP IL-1B secretion, AlphaLISA, 16 h; active compounds read low | activity change, % at 57.5 µM | actives 4.7% (n = 360,000); in the data active means activity change below about -50%; inconclusive means mostly about -30% to -49%
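THP-1 cells pretreated 1 hr with compounds (up to 57.5 uM final), then stimulated with LPS (250 ng/mL final) plus ATP (1.25 mM final); secreted IL-1B measured by AlphaLISA after 16 hr, decreased signal indicating inhibition.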
TDP1 cell CPT – DT40-hTDP1 cell growth loss with CPT. actives 12% (n = 420,000). Potency, µM (top dose mostly 46.2 µM), without a hit: top-dose activity change, negative = growth inhibition, usual class: inhibitors. chicken DT40 Tdp1-/-;hTDP1 cells + 20 nM CPT, ATP luminescence, 48 h; further: potency means the concentration at half of the fitted maximal effect; nearly all actives have a fitted effect of over 55% in size
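Chicken DT40 Tdp1-/- cells complemented with human TDP1, 400 cells/well, exposed to compounds plus 20 nM camptothecin for at least 48 h at 37 C; viability read as ATP content by CellTiter-Glo luminescence.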
Gal4-VP16 FLuc – Gal4-VP16 reporter inhibition counter-screen. AID 2546. Potency, µM (highest dose often 53.6 µM), for inactives: at the highest dose activity, negative = inhibition, most hits filed as inhibitors. actives 3.5% (n = 310,000). Drosophila S2 Gal4-VP16 UAS-luciferase, luminescence, 20 h;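 further: Gal4-VP16 expression switched on by copper sulfate through the metallothionein promoter; potency means the concentration at half of the fitted maximal effect; nearly all actives have a fitted effect of over 50% in size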
ELG1 DNA repair – ELG1-dependent DNA repair inhibition; actives 2.3% (n = 330,000); AID 504467; Potency, µM (top dose mostly 46.1 µM), for the others: at the highest dose activity change, negative = inhibition, usual class: inhibitors; HEK293T ELG1-luciferase reporter, luminescence, 16 h; DNA damage induced by 5-fluorouridine; further: potency means the concentration at half of the fitted maximal effect; nearly all actives have a fitted effect of over 55% in size
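Overnight (16 hr) co-exposure of 2,000 cells/well to 5-fluorouridine and compound at 37 °C preceded detection. Luciferase was quantified via ONE-Glo luminescence; loss of signal denotes inhibition.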
An asterisk follows results filed as active; ? = inconclusive; . = no result given; [ ] = remark or other dose. In the library only some 21% were active in any assay of this set; here they are far more common. Unless noted, the call rests on the fitted dose curve; in most records, active means well fitted curve in the direction sought with a large enough effect; inconclusive means small, poorly fitted or top-dose-only effect, or another doubt; inactive means no such curve, though single readings can be large; an effect the other way counts as inactive or inconclusive. On the % scale 0 is the no-effect control and ±100 the full control effect.

SMILES	TDP1 cell noCPT	RORg inh	IL-1B inflam inh	TDP1 cell CPT	Gal4-VP16 FLuc	ELG1 DNA repair
COc1ccc(S(=O)(=O)N2CCCCC2)cc1NC(=O)CCNC(=O)c1ccc(Cl)cc1	0.9%	.	-1.6	5.4%	.	7.8%
O=C(Cc1ccccc1Cl)Nc1cc(S(=O)(=O)N2CCOCC2)ccc1N1CCOCC1	-15.4%	.	-5.6	-9.3%	.	-12.6%
CCOC(=O)c1c(C)[nH]c(C)c1C(=O)COC(=O)c1nn(CC)c(=O)c2ccccc12	-20.8%	.	6.1	-20.2%	.	.
CC1CCC2C(=O)N3CCCC3C(=O)N2C1c1ccc(Br)cc1 (stereo not given)	.	-0.7%[10 µM]	.	.	4.2%[10 µM]	.
CCOC(=O)C(=O)N(C)c1c(CC)nc2c(OCc3cc(Cl)cc(Cl)c3)cccn12	20.6µM*	.	-14.4	18.4µM*	.	.
COc1cc(C2c3c(-c4ccccc4O)n[nH]c3C(=O)N2Cc2ccco2)ccc1OCC(C)C (stereo not given)	18.4µM*	.	.	?	.	.
Cc1c(Br)c([N+](=O)[O-])nn1C(C)C(=O)N1CCCc2ccccc21 (stereo not given)	16.4µM*	25.1%	10.4	?	-5.1%	-17.5%
CCOc1ccc(CNC(=O)CCC(=O)n2nc(C)c3ccccc32)cc1	-9.7%	0.3%	4.9	-6.0%	-7.9%	0.0%
COc1ccc(-c2csc(C(O)c3ccc(OC)cc3)n2)cc1 (stereo not given)	?	.	14.2	?	.	.
CC1=CC(=NOC(=O)c2cccc([N+](=O)[O-])c2)C=C(C)C1=O	11.6µM*	?	-85.0*	18.4µM*	?	5.7%
CCn1cc(C(=O)O)c(=O)c2cc(F)c(N/N=C/c3ccccc3)cc21	13µM*	13.3%	0.0	?	-2.6%	-26.9%
Cc1c(C(=O)N2CCCCCC2)c(S(=O)(=O)Nc2cccc(C#N)c2)c(C)n1C	-26.9%	.	.	-22.7%	.	.
CC1CCCCN1Cc1c(O)ccc2c(=O)c(-c3ccc(Br)cc3)coc12 (stereo not given)	-11.4%	5.3%	?	?	15.0%	-11.2%
Cc1cc(C(=O)CCC(=O)NCC(=O)Nc2c(C)cccc2C)c(C)s1	?	.	-23.4	?	.	-24.6%
COc1cc2c(cc1OC)C1O[C@](c3ccsc3)(C2)OC2=C1C(=O)CC(C)(C)C2	.	15.0%[10 µM]	.	.	-2.7%[10 µM]	.
CC1CCc2nn(CC(=O)NCCCN3CCCC3=O)cc2C1 (stereo not given)	-1.6%	-4.9%	8.9	10.3%	-2.7%	4.4%
Cc1c(N2C(=O)/C(=C\C3CC=CCC3)SC2=S)c(=O)n(-c2ccccc2)n1C (stereo not given)	?	?	-101.4*	?	-17.9%[10 µM]	4.4%
Nc1nc2c(ncn2[C@@H]2O[C@H](CNCc3ccccc3)[C@@H](O)[C@H]2O)c(=O)[nH]1	?	.	22.8	12.2%	.	.
Cc1ccccc1CNC(=O)Nc1ccc2c(c1)N(C)C(=O)c1ccccc1S2	16.4µM*	.	.	16.4µM*	.	.
CCNc1ncc2nc(-c3cn(C)c4ccccc34)c(=O)n(CCC#N)c2n1	2.7%	11.4%	.	-1.7%	-4.6%	.
COc1ccccc1Cc1c(-c2cccc(Br)c2)nc2c(C)cc(Br)cn12	23.1µM*	.	19.6	16.4µM*	.	.
COC(=O)N1CCC2(CC1)CN(C(=O)Nc1ccc(OC)cc1)C2	-1.1%	22.8%	.	6.6%	-5.6%	.
Cc1sc(NC(=O)c2ccc(OCC(C)C)cc2)c(C(N)=O)c1-c1ccc(Cl)cc1Cl	7.31µM*	9.6%	-16.6	9.2µM*	6.2%	-14.7%
CCc1cccc(CC)c1NC(=O)/C(C#N)=C/c1ccccc1C(F)(F)F	20.6µM*	11.2µM*	-98.6*	?	10µM*	?
COc1ccc(/C(C)=N/NC(=O)c2ccc(CSc3cccc4cccnc34)cc2)cc1OC	15.8µM*	15.8µM*	-16.1	?	20.4%	-9.4%
SMILES	TDP1 cell noCPT	RORg inh	IL-1B inflam inh	TDP1 cell CPT	Gal4-VP16 FLuc	ELG1 DNA repair
O=c1cc(-c2cccnc2)oc2c1ccc1ccccc12	23.1µM*	-10.7%	.	?	-2.6%	-18.8%
COc1ccc(Oc2ncc3ncc(=O)n(Cc4cccs4)c3n2)cc1	23.1µM*	2.6%	.	?	-2.4%	.
COCCCNC(=S)Nc1cccc(SC)c1	-0.2%	1.58µM*	24.5	1.8%	11.2µM*	-15.8%
CCc1noc(C)c1C(=O)Nc1cc(Cl)ccc1N1CCCC1	18.4µM*	.	6.6	?	.	-9.4%
CCOc1ccc(NC(=O)Cn2c(=O)n(CCc3ccccc3)c(=O)c3c4c(sc32)CCCC4)cc1	-29.3%	.	.	4.0%	.	.
Cc1ccn2c(=O)nc(SCC(=O)N3N=C(c4cccs4)CC3c3ccc(F)cc3)nc2c1 (stereo not given)	18.4µM*	.	-11.9	?	.	?
COc1ccc2c(c1)CC/C(=C/c1ccco1)C2=O	-25.5%	-33.2%	-13.5	-2.1%	?	?
CC(=O)N1CCN(c2ccc(NC(=O)c3ccc(C(C)(C)C)cc3)cc2)CC1	25.9µM*	?	-95.0*	?	-5.9%	?
CCNC(=O)C1(C)CCN(Cc2ccccc2C#N)C1 (stereo not given)	-14.8%	.	17.6	-2.1%	.	.
O=c1[nH]c(-c2ccccc2)cs1	-21.3%	0.7%	15.8	-29.7%	10.3%	?
CC1(C)Oc2cc3c(cc2O1)OC(C)(C)O3	.	-0.2%[10 µM]	.	.	0.3%[10 µM]	.
CC(C)c1nc2scc(-c3ccc(Cl)cc3)c2c(=O)n1N	?	?	-18.6	25.9µM*	-3.1%	?
CCOc1ccc2nc(NC(=O)c3cccnc3)sc2c1	-12.3%	?	-7.3	-21.9%	-14.0%	?
N#CC1=C(N)C(C#N)(C#N)[C@H](c2c(F)cccc2F)[C@H]2CC3(CC=C12)OCCO3	16.4µM*	-34.9%	39.9	?	-3.2%	?
